Results filed as inconclusive are left out. Activity calls are given as the source filed them. The call rests on the fitted dose curve; in most records, active means well fitted activation curve with a large enough effect; inconclusive means small, poorly fitted or top-dose-only effect; inactive means no such curve, though single readings can be large or run the other way.
Potency means the concentration at half of the fitted maximal effect.

Chain of Relaxin receptor 1 (Homo sapiens) (Q9HBX9 whole entry, looked up): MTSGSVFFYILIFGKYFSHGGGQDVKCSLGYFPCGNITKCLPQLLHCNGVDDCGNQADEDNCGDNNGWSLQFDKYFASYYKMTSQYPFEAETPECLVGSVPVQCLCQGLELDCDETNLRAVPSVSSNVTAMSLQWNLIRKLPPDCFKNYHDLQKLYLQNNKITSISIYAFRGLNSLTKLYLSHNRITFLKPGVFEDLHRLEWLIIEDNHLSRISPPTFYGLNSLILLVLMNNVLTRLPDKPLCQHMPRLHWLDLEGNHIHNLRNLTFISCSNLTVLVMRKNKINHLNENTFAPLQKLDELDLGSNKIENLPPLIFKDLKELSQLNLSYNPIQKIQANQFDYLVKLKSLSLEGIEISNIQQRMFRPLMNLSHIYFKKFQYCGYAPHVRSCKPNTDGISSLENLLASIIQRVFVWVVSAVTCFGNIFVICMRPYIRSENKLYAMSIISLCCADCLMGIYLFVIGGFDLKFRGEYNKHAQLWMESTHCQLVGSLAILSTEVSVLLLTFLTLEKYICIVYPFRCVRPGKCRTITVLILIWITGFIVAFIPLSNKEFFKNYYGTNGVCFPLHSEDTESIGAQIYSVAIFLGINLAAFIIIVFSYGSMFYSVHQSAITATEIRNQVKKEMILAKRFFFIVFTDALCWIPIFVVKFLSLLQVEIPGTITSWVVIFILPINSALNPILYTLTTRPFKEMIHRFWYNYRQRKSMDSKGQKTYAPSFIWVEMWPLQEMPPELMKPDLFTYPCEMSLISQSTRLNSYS

The target of the experiment is Relaxin receptor 1 (Homo sapiens) (UniProt Q9HBX9). The experiment can be described thus: qHTS Assay for Agonists of the Relaxin Receptor RXFP1: THP1 Hit Validation. Further: nearly all actives have a fitted effect of over 60% in size. As to conditions: THP1-RXFP1 cells, cAMP TR-FRET, 30 min; series mostly up to 115 µM. In a few lines:
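RXFP1-THP1 cells, 2000/well, + Ro 20174 (PDE4 inhib.); cpd 30 min 37C. Lysis + cAMP-d2/anti-cAMP cryptate, 30 min RT, HTRF 665/615. Norm: buffer vs 29 nM porcine relaxin; Hill EC50.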
(qHTS replaces the single test concentration by a dilution series.)
`O=c1c2ccccc2cnn1Cc1n[nH]c(=S)n1-c1ccc(F)c(Cl)c1`: the Potency was 12.3 µM (active).

As to `O=C(OCc1nc2ccsc2c(=O)[nH]1)c1cccc(S(=O)(=O)N2CCOCC2)c1`, the Potency was 43.6 µM (active). `CC(C)n1cnc2c(N(C)c3cccc(Cl)c3)nc(N(CCO)CCO)nc21`: the Potency result was “inactive”. In the case of `O=C(O)CNC(=O)c1ccccc1NC(=O)c1ccco1`, the Potency result was “inactive”. On to `O=C(O)c1cc(-c2ccc(Br)s2)nc2ccccc12`, for which the Potency is 3.08 µM (active). Consider `COc1cccc(C(=O)CSc2nnc(-c3cc(OC)cc(OC)c3)o2)c1`, for which the Potency was 12.3 µM (active). Take `O=C(Nc1ccccc1C(=O)NCc1ccc(Cl)cc1)c1ccco1`: the Potency entry was “inactive”.

`CCC(Sc1ccc2nnc(-c3cccnc3)n2n1)C(=O)OC` (centres undefined): the Potency was 19.4 µM (active). The result for `CCCN(CCC)S(=O)(=O)c1cc(CN2C(=O)c3cccnc3C2=O)ccc1OC` reads 24.5 µM (active); that for `Nc1cc2ccncc2c2ccccc12`, “inactive”; that for `Brc1ccc2ncnc(NCc3cccnc3)c2c1`, 48.9 µM (active).

Consider `CCN(CC)CCCCCC(=O)Nc1ccccc1C(=O)Nc1ccccc1`, for which the Potency result is “inactive”. Under `CCN(CC)C(=O)c1cc(Cl)ccc1NC(=O)c1ccco1` stands “inactive”; under `COC(=O)[C@@H]1C[C@@]2(O)[C@H](O)[C@H](O)[C@H](O)C[C@H]2N1Cc1cc(F)ccc1F`, “inactive”.

With `NC(=S)c1cc2ccc(O)cc2oc1=O`, the Potency is 4.88 µM (active). Take `CC1CCN(S(=O)(=O)c2ccc3nc(N4CCN(c5ccccc5)CC4)ccc3c2)CC1`: the Potency was 15.4 µM (active). `CCOC(=O)CNC(=O)CSc1ccc2nnc(-c3cccnc3)n2n1`: the Potency result is “inactive”. As for `O=C(Nc1ccccc1C(=O)NC1CCCCC1)c1ccco1`, the Potency result was “inactive”. For `CN(C)c1ccc2nc3c(=O)[nH]c(=O)nc-3n(CC(O)C(O)C(O)CO)c2c1` (centres undefined), the Potency result was “inactive”. Consider `c1ccc(COn2nnc3ccccc32)c(COn2nnc3ccccc32)c1`, for which the Potency result was “inactive”.

As for `CCC1(C)Cc2c(sc3c2c2ncnn2c2nnc(SCC(=O)NCc4ccco4)n32)CO1` (centres undefined), the Potency was 11 µM (active).

On to `c1ccc(-c2nnc(-c3ccccn3)c(-c3ccccn3)n2)nc1`, for which the Potency result was “inactive”.

Consider `Cn1c(=O)c(C(=O)COc2ccc(C#N)cc2)c(N)n(Cc2ccccc2)c1=O`, for which the Potency was 8.7 µM (active).

`COC(=O)Cn1cnc2c(C#N)c3n(c2c1=O)CCCCC3`: the Potency is 8.7 µM (active). Under `CC(C)C(=O)Nc1ccc(Nc2ccccc2)cc1` stands “inactive”. For the compound `CC1(C)O[C@@H]2[C@H](O1)[C@@H](COS(=O)(=O)O)O[C@H]2n1cnc2c(N)ncnc21`, the Potency is 5.48 µM (active). The result for `Cc1cc2nc3ccc(=[N+](C)C)cc-3sc2cc1N` reads “inactive”; that for `O=C(Nc1ccccc1C(=O)NCc1ccco1)c1ccccc1`, “inactive”; that for `O=C(Nc1ccccc1C(=O)N1CCN(c2ccccc2)CC1)c1ccco1`, “inactive”. Under `O=C(O)CCSc1ccc2ccccc2n1` stands 19.4 µM (active). For `CCOc1ccc2cc(C#N)c(SCC(=O)NC(C)CC)nc2c1` (centres undefined), the Potency was 6.9 µM (active). As to `CCOC(=O)CNC(=O)CSc1nc2c(C)cccc2cc1CC`, the Potency was 19.4 µM (active). For the compound `COc1ccccc1CNS(=O)(=O)c1cc(CN2C(=O)c3cccnc3C2=O)ccc1OC`, the Potency was 17.4 µM (active).

Take `CCOC(=O)CCCCC(=O)c1[nH]c(=O)[nH]c1CSc1nnc2c3cc(Br)ccc3n(C)c2n1`: the Potency was 8.68 µM (active). The result for `CC(C)n1c(SCC(=O)N2CCN(C(=O)c3ccco3)CC2)nc2c1c(=O)n(C)c(=O)n2C` reads 6.9 µM (active). As for `O=C(Nc1ccccc1C(=O)N1CCOCC1)c1ccco1`, the Potency result was “inactive”. Take `Nc1nnc(CC(=O)N/N=C/c2ccc(-c3ccc(Cl)cc3Cl)o2)s1`: the Potency entry was “inactive”. With `CC(C(=O)OCC(=O)N(C)C1(C#N)CCCCC1)N1C(=O)c2ccccc2C1=O` (centres undefined), the Potency is 15.4 µM (active). Consider `Cc1cc(C)c(C(=O)CSc2n[nH]c(=O)n2C2CC2)cc1C`, for which the Potency result was “inactive”.

For the origin of these results see PubChem BioAssay AID492949 (National Center for Advancing Translational Sciences (NCATS), 2010).
